About 11,000 (3.1%) of roughly 360,000 compounds were called active. The sample as a whole holds a higher share of actives than the screen did. Values without a mark were called inactive. Rule as the data show it: active = activity change below about -30%; inactive = the rest.
The compounds below were run against D(1A) dopamine receptor (Homo sapiens) (UniProt P21728) (assay: Antagonist of Human D 1 Dopamine Receptor: qHTS). Conditions: HEK293 TREx D1 cells, calcium flux, dopamine EC80; at 10 µM; stronger effect = lower value.
Method in brief: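 Inducible Hek293 Trex D1 cells (tetracycline, overnight, 30 C). Calcium dye 30–90 min RT. Antagonist mode: EC80 dopamine added after 180 s compound read.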
% is scaled to controls: 0 for no effect and ±100 for the full control effect.

Sequence of D(1A) dopamine receptor (Homo sapiens) (P21728 whole entry, looked up): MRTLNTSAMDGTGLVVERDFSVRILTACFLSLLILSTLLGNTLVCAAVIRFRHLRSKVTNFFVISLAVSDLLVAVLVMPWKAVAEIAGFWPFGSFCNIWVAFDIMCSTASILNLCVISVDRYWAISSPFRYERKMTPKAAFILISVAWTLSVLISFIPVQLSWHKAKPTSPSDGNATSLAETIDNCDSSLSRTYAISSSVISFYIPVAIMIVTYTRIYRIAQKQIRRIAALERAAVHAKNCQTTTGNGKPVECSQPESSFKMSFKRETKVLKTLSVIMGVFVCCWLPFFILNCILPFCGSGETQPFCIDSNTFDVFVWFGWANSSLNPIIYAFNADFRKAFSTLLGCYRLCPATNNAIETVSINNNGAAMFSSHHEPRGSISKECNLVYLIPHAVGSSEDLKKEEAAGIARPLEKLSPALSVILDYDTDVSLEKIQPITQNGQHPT

| Compound | activity change, negative = inhibition |
| --- | --- |
| COc1ccc(Cl)cc1-n1c(CCC(=O)O)ccc1-c1ccc(C)cc1 | -15.3% |
| CN1CC(c2ccccc2)C2(COc3ccccc3C2=O)C12C(=O)Nc1ccccc12 (centres undefined) | -39.3% (active) |
| CN1CCN(CCNC(=O)Nc2ccc([N+](=O)[O-])cc2)CC1 | -6.04% |
| O=S(=O)(Nc1cccc2cccnc12)c1cccc2cccnc12 | -7.95% |
| COc1ccc(CCN2C(=O)c3[nH]nc(-c4ccccc4O)c3C2c2ccc(C)cc2)cc1OC (centres undefined) | -3.51% |
| Cc1cccc(OCC(=O)NCC(=O)N/N=C/c2ccc(N(C)C)cc2)c1 | -31.7% (active) |
| CC(=O)[C@@]12O[C@@H]1C[C@H]1[C@@H]3CC[C@H]4C[C@@H](O)CC[C@]4(C)[C@H]3CC[C@@]12C | -34.5% (active) |
| CCN(CCn1cccn1)Cc1cn[nH]c1-c1ccc(OC)cc1F | 0.481% |
| CCC(=O)N1CCN=C1SCc1ccc(F)cc1 | -8.09% |
| COc1ccc(CCNC(=O)c2ccc3c(c2)sc2nc(-c4ccc(C)cc4)cn23)cc1OC | -5.29% |
| Cc1cccc(CSc2nc3ccncc3n2Cc2ccc(C(=O)O)cc2)c1 | 14.5% |
| CN(C)c1ccc(-n2cccc2/C=C2/SC(=Nc3ccc(F)cc3)NC2=O)cc1 | -42.9% (active) |
| COc1cccc2c1cc1c(=O)n(CC(=O)N3CCN(c4ccccc4)CC3)nc(C)n12 | -3.55% |
| O=C(O)CCC(=O)N(Cc1ccccc1)Cc1ccccc1 | -11.6% |
| COc1ccc(NC2CC(=O)N(C)C2=O)cc1 (centres undefined) | -35.8% (active) |
| CCOC(=O)c1ccc(N2C(=O)c3[nH]nc(-c4ccccc4)c3C2c2ccc(C(C)C)cc2)cc1 (centres undefined) | 49.1% |
| O=C(CC1NCCNC1=O)Nc1cc(Cl)cc(Cl)c1 (centres undefined) | 4.63% |
| O=C(CCNS(=O)(=O)c1ccccc1)NCCCc1ccccc1 | -0.746% |
| CCOc1cc(C(=S)N2CCOCC2)ccc1O | -0.874% |
| Cc1ccc(NC(=O)c2cn3c4c(ccc(Cl)c4c2=O)OC(C)C3)cc1C (centres undefined) | -1.66% |
| O=C(Nc1ccc2ccccc2c1)Nc1ccc2snnc2c1 | -44.8% (active) |
| O=C(c1ccccc1)c1ccc(C(=O)N2CCN(c3ccccc3)CC2)cc1 | -32.4% (active) |
| Cc1ccc(C(=O)N/C(=C/c2cccs2)C(=O)N2CCCCC2)cc1 | -1.28% |

| Compound | activity change, negative = inhibition |
| --- | --- |
| COc1ccc(C(=O)NC2CC2)cc1OC1CCN(Cc2ccc(SC)cc2)CC1 | -63.9% (active) |
| COC(=O)c1ccc(NC(=O)c2cc(S(=O)(=O)N3CCC(C)CC3)cn2C)cc1 | -19.2% |
| CCOc1ccc(Nc2nc3c(S(=O)(=O)c4cccc(Cl)c4)nnn3c3ccsc23)cc1 | -38.1% (active) |
| NS(=O)(=O)c1ccc(CCNc2nc(C(F)(F)F)nc3ccccc23)cc1 | -36% (active) |
| CCn1nc(C)cc1C(=O)N1CCCC(C(=O)c2cccc(OC)c2)C1 (centres undefined) | 0.174% |
| CCOc1ccccc1C(=O)NCc1ccc2c(c1)CCN2C(=O)c1ccc(F)cc1 | -20.6% |
| COc1ccc(Oc2coc3cc(OC(=O)c4cncc(Br)c4)ccc3c2=O)cc1 | -0.64% |
| O=C(NCCNc1ccc([N+](=O)[O-])cc1)c1cccc2c(Br)cccc12 | -63.4% (active) |
| COc1ccccc1N1CCN(S(=O)(=O)CCNC(=O)COc2ccc(F)cc2)CC1 | -4.69% |
| COc1ccc(-c2cc(-c3nc(-c4cc(OC)c(OC)c(OC)c4)no3)[nH]n2)c(OC)c1 | 27% |
| CCN(CCCNC(=O)c1cc2c(=O)n(CC)c3ccccc3c2s1)Cc1ccccc1 | 11.6% |
| COCCCNC(=S)N1CCCC(c2nc3cc(C)c(C)cc3[nH]2)C1 (centres undefined) | -12% |
| COc1ccc(NC(=O)CCN2CCN(CCO)CC2)cc1 | -14% |
| Cc1ccc(C)c(N2CCN(C(=O)C3CCC(CNS(=O)(=O)c4cccs4)CC3)CC2)c1 (centres undefined) | 16.1% |
| CCOc1ccc(NC(=O)N(CC(C)C)CC(C)C)cc1 | -10.6% |
| Fc1ccc(Cn2nnnc2C(c2cccs2)N2CCCCCC2)cc1 (centres undefined) | -36.7% (active) |
| COc1ccc(Cl)cc1NC(=O)CCn1c(=O)c2cccn2c2ccccc21 | -35% (active) |
| O=C1Nc2cc(Cl)c(Cl)cc2N(O)N1c1ccccc1Cl | -7.41% |
| CCCC(=O)Nc1cc2nn(-c3ccccc3)nc2cc1C | -6.53% |
| COc1ccccc1CN1CCC(CNC(=O)c2cnn(-c3cccc(Cl)c3)c2C2CCN(C(=O)OC(C)(C)C)CC2)CC1 | 3.93% |
| CC1(C)CN=C(N2CCN(c3ncnc4sc5c(c34)CCCC5)CC2)S1 | -2.14% |
| CC1CCN(C(=O)Cn2c(=O)n(-c3ccc(Cl)cc3)c(=O)c3c4c(sc32)CCC4)CC1 | -0.901% |
| COc1ccccc1N1CCN(c2ccc(=O)n(CC(=O)NCc3ccc(OC(C)C)cc3)n2)CC1 | 23.5% |

| Compound | activity change, negative = inhibition |
| --- | --- |
| O=c1cc(CCl)nc2scc(-c3ccccc3)n12 | -12.4% |
| CN(Cc1ccccc1)C(=O)c1cccc(C(=O)N(C)Cc2ccccc2)c1 | -2.18% |
| O=C(Cc1ccc(Cl)cc1)Nc1ccc2nn(-c3ccc(Cl)cc3)nc2c1 | -2.04% |
| Cc1ccccc1C(=O)Nc1sc2c(c1C(=O)N1CCC(C)CC1)CCCC2 | 5.36% |
| CC(C)n1ncc2c(C(=O)Nc3ccc(CC#N)cc3)cc(C3CC3)nc21 | -2.28% |
| CCOc1ccc(NC(=O)CCC(=O)N2CC(C)Oc3ccc(C)cc32)cc1 (centres undefined) | -0.916% |
| CC1CN(C(=O)CCC(=O)NCCCN2CCC(Cc3ccccc3)CC2)c2cc(Cl)ccc2O1 (centres undefined) | -43.5% (active) |
| COc1ccc(C(=O)CCc2ccccc2O)c(OC)c1 | -22.2% |
| O=C(CCc1nc(CN2CCN(S(=O)(=O)c3ccc(F)cc3)CC2)no1)N1CCCCC1 | 11.3% |
| COc1cc2ccccc2cc1C(=O)Nc1cccc(-c2nc3ccccc3o2)c1 | -19.2% |
| CC(C)CC(NS(=O)(=O)c1ccc2c(c1)oc(=O)n2C)C(=O)NCc1ccccc1Cl (centres undefined) | 14.8% |
| Cc1ccc(S(=O)(=O)N2CCCc3cc(NS(=O)(=O)c4cc(C)ccc4C)ccc32)cc1 | -3.71% |
| Cc1ccc(S(=O)(=O)N2CCc3cc(C(=O)Nc4ccc(Cl)cc4C)ccc32)cc1 | 3.15% |
| COc1ccc(CN2CCCC(N3CCc4ccccc4C3)C2)c(O)c1 (centres undefined) | -0.568% |
| Cc1cc2n(n1)C(c1cc(C(C)(C)C)c(O)cc1O)Nc1ccccc1-2 (centres undefined) | 0.223% |
| CC(CCCc1ccccc1)NC(=O)c1nn(-c2ccc(Cl)cc2)nc1CO (centres undefined) | 3.03% |
| COc1ccc(N2CCN(C(=O)c3c(C)oc4nc(C)nc(N5CCCC5)c34)CC2)cc1 | -1.85% |
| O=C(/C=C/c1ccc(Cl)cc1)N1CCN(c2ccccc2[N+](=O)[O-])CC1 | -7.39% |
| COc1cccc(CNC(=O)CCC(=O)N2CC3CCCN3c3ccccc32)c1 (centres undefined) | -1.97% |
| COc1cccc(NC(=O)Cn2c(=O)cc(C)c3c(C)nn(-c4cccc(F)c4)c32)c1 | 11.7% |
| COc1ccc(CC(=O)N2CC(=O)Nc3ccc(Br)cc3C2c2ccc(F)cc2)cc1OC (centres undefined) | 1.32% |
| OC(COc1ccc2c(c1)CCC2)CN1CCN(c2cccc(Cl)c2)CC1 (centres undefined) | -0.524% |
| CCOC(=O)N1CCN(S(=O)(=O)N2CCCC(C(=O)NCCCN3CCC(C)CC3)C2)CC1 (centres undefined) | 2.88% |

| Compound | activity change, negative = inhibition |
| --- | --- |
| O=C(NCc1ccco1)C1CCCN(S(=O)(=O)c2cnc[nH]2)C1 (centres undefined) | 6.39% |
| O=[N+]([O-])c1cc(-c2nc(-c3ccccc3)no2)ccc1NCc1ccco1 | -9.94% |
| S=c1[nH]nc(NCCc2ccccc2)s1 | 0.618% |
| O=C1C(F)N([S+](=O)([O-])c2ccc3c(c2)OCCO3)CCN1[S+](=O)([O-])c1c(F)cccc1F (centres undefined) | -5.38% |
| COc1ccc(CNC(=O)CC2Oc3ccc(C)cc3NC2=O)cc1 (centres undefined) | 14% |
| CCOc1cc(NC(=S)NCCCN(C)C)c(OCC)cc1NC(=O)C1CC1 | -3.38% |
| COc1ccc(NC(=O)c2cnc(Nc3ccc(C)c(Cl)c3)c3ccccc23)cc1OC | 0.261% |
| COc1ccc(C)cc1-n1c(-c2ccc(C)cc2)cc2c1CC(C)(C)CC2=O | 12.6% |
| CCCNC(=O)C1CCC(Cn2c(=O)c3sccc3n(Cc3ccccc3F)c2=O)CC1 (centres undefined) | -11.6% |
| COc1cc(OC)c(NC(=O)N2CC3CCCN3c3ccccc32)cc1Cl (centres undefined) | 46.3% |
| CCOC(=O)Cn1c(=O)n(-c2ccccc2OC)c2nc(-c3cccc(F)c3)nc(C(N)=O)c21 | -25% |
| CCOC(=O)N1CCc2c(sc3c2c(=O)n(-c2ccc(CC)cc2)c(=O)n3C)C1 | 5.44% |
| CCc1ccccc1N1C(=O)CN(S(=O)(=O)CC)CC1(C)C(=O)NC1CCCCC1 (centres undefined) | -10.1% |
| CN(C)c1ccc(/C=C/C(=O)c2ccc(O)cc2)cc1[N+](=O)[O-] | -31.2% (active) |
| COc1ccc(C(CC(=O)Nc2ccc(C)cc2)NC(=O)C(F)(F)F)cc1 (centres undefined) | -43.5% (active) |
| COc1ccc(-n2c(SCC(=O)NCc3ccco3)nnc2-c2c[nH]c3ccccc23)cc1 | -90% (active) |
| CC(=O)Nc1ccc(NC(=O)CSc2nnc3c4cc(Br)ccc4n(C)c3n2)cc1 | -2.66% |
| Cn1cnc([N+](=O)[O-])c1Sc1ccccc1 | 1.72% |
| CCCc1nn2c(=O)cc(COC(=O)c3ccc(NC(=O)COc4ccc(F)cc4)cc3)nc2s1 | -16.4% |
| O=c1c2ccccc2n(Cc2cccc(Cl)c2)c(=O)n1Cc1ccccc1 | -3.55% |
